Test results reported in PMC5540273 (PLoS ONE, 2017).

Key:
Settings in all cases: concentration: 1 μM, replicates: in singlicate; n = 1
[1] = system: HIPK2
[2] = system: HIPK3
[3] = system: HIPK4
[4] = system: HPK1
[5] = system: HUNK
[6] = system: ICK
[7] = system: IGF1R
[8] = system: T1, IKK-alpha
T1 construct: gene CHUK

[9] = system: T2, IKK-beta
T2 construct: gene IKBKB

[10] = system: T3, IKK-epsilon
T3 construct: gene IKBKE

[11] = system: INSRR
[12] = system: INSR
[13] = system: IRAK1
[14] = system: IRAK3
[15] = system: IRAK4
[16] = system: ITK
[17] = system: JAK1(JH1domain-catalytic)
[18] = system: JAK1(JH2domain-pseudokinase)
[19] = system: JAK2(JH1domain-catalytic)
[20] = system: JAK3(JH1domain-catalytic)
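Further: KINOMEscan kinase panel screen.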

SMILES	%Inh [1] [%]	%Inh [2] [%]	%Inh [3] [%]	%Inh [4] [%]	%Inh [5] [%]	%Inh [6] [%]	%Inh [7] [%]	%Inh [8] [%]	%Inh [9] [%]	%Inh [10] [%]	%Inh [11] [%]	%Inh [12] [%]	%Inh [13] [%]	%Inh [14] [%]	%Inh [15] [%]	%Inh [16] [%]	%Inh [17] [%]	%Inh [18] [%]	%Inh [19] [%]	%Inh [20] [%]
COc1cc2ncnc(Nc3ccc(OCc4ccccc4Br)c(Cl)c3)c2cc1OC.Cl [GI261590]	0	0	0	33	11	0	0	32	16	18	0	0	32	13	18	12	17	0	0	0
O=C(Nc1n[nH]c2nc(-c3ccco3)c(Br)cc12)c1ccc(CN2CCCC2)cc1.O=C(O)[C@H](O)[C@@H](O)C(=O)O [SB-742352]	0	0	0	17	0	37	0	0	0	0	0	0	0	0	0	3	0	1	0	0
Cc1cc(N2CCC(NS(=O)(=O)c3ccc(F)cc3)CC2)nc(Nc2cccc(C#N)c2)n1.O=C(O)C(F)(F)F [GSK1653537]	47	0	0	43	25	0	0	12	2	7	0	0	0	0	4	1	7	0	6	0
Nc1nc(-c2ccccn2)c(-c2ccnc3ccccc23)s1 [GW548057]	5	15	0	20	8	7	9	8	0	22	0	0	33	0	0	5	28	5	22	0
O=C(Nc1ccccc1F)NC1CCN(c2ccnc(Nc3ccc(F)cc3)n2)C1 (stereo not shown) [GSK1379722]	0	10	0	42	24	100	100	24	23	0	0	0	34	14	14	12	12	0	8	0
Oc1ccc2ncnc(Nc3ccc(OCc4ccccc4)cc3)c2c1 [GI262866]	58	6	0	41	8	7	0	7	16	0	18	0	0	0	5	4	12	0	0	0
Cl.Fc1ccccc1COc1ccc(Nc2ncnc3ccc(-c4nnc(C(F)(F)F)o4)cc23)cc1Cl [GW424170]	0	0	0	20	3	0	11	0	0	0	0	0	0	0	0	4	7	0	6	0
COc1ccc(Nc2nccc(N3CCC(NC(=O)c4cccc(NC(C)=O)c4)C3)n2)cc1 (stereo not shown) [GSK1379732]	13	0	0	43	28	0	0	0	0	19	0	0	24	0	0	0	15	0	22	0
CSc1ccc(NC2=C(c3ccccc3Cl)C(=O)NC2=O)cc1 [SB-342411]	0	31	0	0	0	40	6	0	0	44	0	0	0	0	19	4	0	0	0	48
Cl.Cn1ccc(-c2cccc(Nc3ccnc4cc(-c5nccs5)ccc34)c2)n1 [GW525701]	0	0	0	34	22	11	21	30	11	31	0	0	41	0	15	7	18	0	0	0
CC(=O)Nc1n[nH]c2ncc(-c3ccccc3)cc12 [SB-548492]	48	34	7	23	24	28	10	0	22	0	12	0	0	25	0	0	0	87	15	0
O=C(NCCCN1CCCC1=O)c1cnc(NCc2cc(Cl)ccc2Cl)nc1NC1CCNCC1	0	0	13	20	0	0	0	0	0	0	13	0	37	0	2	0	1	4	33	0
Nc1nc(-c2ccc3c(N)n[nH]c3c2)cc(N2CCC[C@@H](C(=O)Nc3ccccc3)C2)n1.O=C(O)C(F)(F)F.O=C(O)C(F)(F)F [GSK2288359]	0	6	1	32	0	12	100	0	0	29	0	9	0	0	0	0	14	23	100	0
Cl.O=S(=O)(c1cccc(F)c1)c1ccc(Nc2ncnc3cc(Br)sc23)cc1Cl [GSK306886]	0	23	0	29	57	0	0	0	41	0	0	13	32	0	0	0	15	0	2	0
c1ccc(-c2ccc3c(-c4ccnc(Nc5ccc6c(c5)OCCO6)n4)cnn3n2)cc1 [GW818941]	0	0	21	47	0	8	9	21	14	6	11	3	8	42	6	9	14	0	11	0
CN1CCC(n2cnc(-c3ccc(F)cc3)c2-c2ccnc(NC3CCNCC3)n2)CC1 [SB-229482]	45	0	0	27	0	45	0	0	0	0	0	0	20	0	4	0	0	0	18	0
CSc1nn2c(=O)cc(N3CCOCC3)nc2n1Cc1cccc(Cl)c1Cl [GSK2347225]	0	17	2	25	25	0	0	0	0	28	0	17	0	0	0	13	24	0	18	0
CCc1nc(-c2cccc(C)c2)c(-c2ccnc(NC(=O)c3ccccc3)c2)s1	9	0	0	0	0	59	2	0	0	100	0	29	14	1	6	16	22	3	19	8
CNc1nccc(-c2c(-c3ccc(F)cc3)ncn2C2CCN(C)CC2)n1 [SB-222903]	5	0	0	0	39	0	0	0	0	0	0	5	0	0	0	5	24	5	5	0
COC(=O)c1cccc(NC(=O)NCCNc2ccnc(Nc3ccc(F)cc3)n2)c1 [GSK1379883]	0	0	0	45	90	0	6	0	0	1	0	0	13	0	4	11	30	0	1	0
